# PubChem BioAssay
# Activity calls are given as the source filed them. Unless noted, how the calls were made is not given here.
# Key:
# [1] = A549 cell viability effects, profiling panel, calcein-AM fluorescence, 48 h, basal (AID 1162); settings: higher = more signal; further: test concentration not given here
# [2] = adipocyte viability effects, profiling panel, cell-based, 3T3-L1 adipocytes, calcein-AM fluorescence, 48 h, basal (AID 1163); settings: 3T3-L1 adipocytes viability, higher = more signal; further: test concentration not given here
# [3] = HepG2 cell viability effects, profiling panel, calcein-AM fluorescence, 48 h, basal (AID 1164); settings: higher = more signal; further: test concentration not given here
# [4] = MM1S cell viability effects, profiling panel, calcein-AM fluorescence, 48 h, basal (AID 1165); settings: higher = more signal;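 further: viability of MM1S multiple myeloma cells under basal unstimulated conditions; test concentration not given here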
# [5] = basal RPMI8226 viability, no added stimulus, profiling panel, cell-based, calcein-AM fluorescence, 48 h, PK04 Diversity Set (AID 1166); settings: RPMI8226 myeloma viability, higher = more signal;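 further: cells grown under basal conditions without added stimulus; test concentration not given here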
# [6] = basal HepG2 mitochondrial membrane potential changes, profiling panel, cell-based, JC-1 fluorescence, 24 h, 100 nL compound (AID 1167); settings: higher = more signal; further: test concentration not given here
# [7] = basal 3T3-L1 adipocyte mitochondrial potential changes, profiling panel, cell-based, JC-1 fluorescence, 3T3-L1 adipocytes, 24 h, 100 nL compound (AID 1168); settings: JC-1 mitochondrial fluorescence, higher = more signal, called active from +8 up or from −8 down; further: test concentration not given here
# [8] = basal RPMI8226 mitochondrial membrane potential changes, profiling panel, cell-based, JC-1 fluorescence, 24 h, 100 nL compound (AID 1169); settings: RPMI8226 myeloma, JC-1 mitochondrial potential fluorescence, higher = more signal; further: test concentration not given here
# [9] = basal MM1S mitochondrial membrane potential changes, profiling panel, cell-based, JC-1 fluorescence, 24 h, 100 nL compound (AID 1170); settings: higher = more signal; further: test concentration not given here
# [10] = A549 lung cancer cell viability effects, profiling panel, resazurin fluorescence, 24 h, PK04 Diversity Set (AID 1171); settings: higher = more signal, called active from +8 up or from −8 down; further: test concentration not given here
# [11] = HepG2 liver cancer cell viability effects, profiling panel, resazurin fluorescence, 24 h, PK04 Diversity Set (AID 1172); settings: higher = more signal; further: test concentration not given here
# [12] = basal S. cerevisiae growth modulation, no modifier, primary screen, OD600, strain BY4716, 24 h, basal condition (AID 1173); settings: OD600, 24 h, higher = more signal, called active from +8 up or from −8 down
# [13] = MM1S myeloma cell viability, profiling panel, resazurin fluorescence, basal, 24 h, PK04 Diversity Set (AID 1174); settings: higher = more signal, called active from +8 up or from −8 down;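 further: MM1S multiple myeloma cell line; test concentration not given here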
# [14] = biological target: Dihydroorotate dehydrogenase (quinone), mitochondrial (Plasmodium falciparum (isolate 3D7)) (UniProt Q08210); assay: PfDHODH enzyme inhibitors, primary screen, biochemical, C-terminal His tag, absorbance 600 nm (AID 1175); settings: DCIP absorbance 600 nm, higher = more signal, called active from +8 up or from −8 down;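 further: recombinant parasite enzyme with a five histidine tag at its C terminus; test concentration not given here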
# [15] = P. aeruginosa biofilm formation inhibitors, primary screen, strain PAO1, LB-PBS medium, absorbance 600 nm (AID 1176); further: test concentration not given here; settings: P. aeruginosa PAO1 growth/biofilm, A600, 12 h; higher = more signal
# [16] = S. cerevisiae RM11-1a growth modifiers, primary screen, strain RM11-1a, OD600, basal, 24 h (AID 1177); settings: OD600, 24 h, higher = more signal, called active from +8 up or from −8 down;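 further: cultures grown under basal conditions with no added stressor; test concentration not given here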
# [17] = E. coli acrAB mutant growth effects, primary screen, E. coli filamentation inducers, strain DRC39, OD650, 24 h (AID 1178); settings: higher = more signal, called active from +8 up or from −8 down;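 further: growth measured as culture turbidity by optical density at 650 nm; test concentration not given here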
# [18] = E. coli acrAB mutant growth effects, primary screen, E. coli filamentation inducers, strain DRC39, OD650, 48 h (AID 1179);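 further: screen aims at cell division blockers that make cells filament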; settings: E. coli DRC39 delta-acrAB growth, higher = more signal, called active from +8 up or from −8 down
# [19] = RPMI8226 myeloma cell viability, profiling panel, resazurin fluorescence, basal, 24 h, PK04 Diversity Set (AID 1180); settings: higher = more signal;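 further: RPMI8826 multiple myeloma cell line at 5000 cells per well; test concentration not given here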
# [20] = biological target: E3 ubiquitin-protein ligase XIAP (Homo sapiens) (UniProt P98170); assay: XIAP binders, primary screen, biophysical, small-molecule microarray, fluorescence 635 nm (AID 1181); settings: small-molecule microarray binding, higher = more signal;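 further: score merges 667 nm emission and signal to noise over triplicate slides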
# Chain of E3 ubiquitin-protein ligase XIAP (Homo sapiens) (P98170 whole entry, looked up): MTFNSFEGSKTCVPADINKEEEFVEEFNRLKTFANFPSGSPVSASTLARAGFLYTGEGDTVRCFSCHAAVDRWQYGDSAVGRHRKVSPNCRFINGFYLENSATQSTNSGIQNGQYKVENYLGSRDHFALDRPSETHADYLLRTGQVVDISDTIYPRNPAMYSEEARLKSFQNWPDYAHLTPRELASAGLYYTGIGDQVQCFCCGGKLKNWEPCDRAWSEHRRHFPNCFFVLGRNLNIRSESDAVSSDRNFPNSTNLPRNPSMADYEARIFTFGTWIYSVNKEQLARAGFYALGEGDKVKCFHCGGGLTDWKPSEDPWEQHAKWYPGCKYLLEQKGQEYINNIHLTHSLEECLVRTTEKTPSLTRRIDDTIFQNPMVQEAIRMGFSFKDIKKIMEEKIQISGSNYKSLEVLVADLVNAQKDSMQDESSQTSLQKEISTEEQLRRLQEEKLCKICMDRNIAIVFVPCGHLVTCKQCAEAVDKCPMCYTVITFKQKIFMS
# Chain of Dihydroorotate dehydrogenase (quinone), mitochondrial (Plasmodium falciparum (isolate 3D7)) (Q08210 whole entry, looked up): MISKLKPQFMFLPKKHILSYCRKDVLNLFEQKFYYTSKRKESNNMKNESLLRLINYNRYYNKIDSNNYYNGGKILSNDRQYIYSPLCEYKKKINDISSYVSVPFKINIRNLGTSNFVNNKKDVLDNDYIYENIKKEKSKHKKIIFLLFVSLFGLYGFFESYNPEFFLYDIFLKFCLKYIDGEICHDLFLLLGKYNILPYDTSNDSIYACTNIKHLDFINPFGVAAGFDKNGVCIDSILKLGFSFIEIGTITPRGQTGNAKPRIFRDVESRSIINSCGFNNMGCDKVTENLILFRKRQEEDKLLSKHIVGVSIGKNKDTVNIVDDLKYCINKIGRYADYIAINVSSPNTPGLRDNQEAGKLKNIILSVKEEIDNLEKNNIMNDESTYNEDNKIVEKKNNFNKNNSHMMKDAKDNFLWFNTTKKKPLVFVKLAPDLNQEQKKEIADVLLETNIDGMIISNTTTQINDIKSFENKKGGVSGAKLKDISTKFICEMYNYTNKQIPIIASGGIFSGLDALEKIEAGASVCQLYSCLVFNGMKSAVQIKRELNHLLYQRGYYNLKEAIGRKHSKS
Structure (SMILES),z-score [1],z-score [2],z-score [3],z-score [4],z-score [5],z-score [6],z-score [7],z-score [8],z-score [9],z-score [10],z-score [11],z-score [12],z-score [13],composite z-score [14],z-score [15],z-score [16],z-score [17],z-score [18],z-score [19],composite z-score [20]
CC(C)CCC[C@@H](C)[C@H]1CC[C@@]2(C)C3=C(CC[C@]12C)[C@@]1(C)CC[C@H](OC(=O)c2ccc(Br)cc2)C(C)(C)C1CC3 (stereo not given in full),0.986,0.889,2.04,0.109,-0.269,1.14,0.599 (inactive),0.717,-0.902,-0.255 (inactive),1.05,-0.149 (inactive),0.345 (inactive),-1.4 (inactive),0.0694 (inactive),-1.7 (inactive),0.998 (inactive),1.07 (inactive),0.766,0.0223
COc1cc(CO)cc(I)c1O[C@H]1C=C(C(=O)NCCO)C[C@@H](NCc2ccccc2F)[C@@H]1O,0.687,-0.512,0.496,0.0067,0.12,-0.0312,-0.561 (inactive),0.231,-1.59,0.106 (inactive),-0.0271,-2.31 (inactive),-0.233 (inactive),1.28 (inactive),-0.365 (inactive),1.09 (inactive),0.491 (inactive),0.41 (inactive),0.559,0.0669
CO[C@H]1O[C@H](CO)[C@@H](OC(=O)c2ccc(Br)cc2)[C@@H]2OC(=O)[C@@H](Cc3ccc4ccccc4c3)C/C=C/C[C@H](Cc3ccc4ccccc4c3)C(=O)O[C@@H]12,1.12,1.26,0.564,-0.0385,-0.21,-0.122,0.497 (inactive),-0.299,-0.179,-1.41 (inactive),-0.213,-1.23 (inactive),-0.612 (inactive),-1.92 (inactive),-0.649 (inactive),-1.34 (inactive),0.738 (inactive),1.03 (inactive),0.402,0.0848
CC(C)C(O)C1C=CC2C(=O)N(C)C(=O)C2N1Nc1ccccc1 (stereo not given),0.678,-0.955,0.0515,-1.53,-0.283,-0.993,-1.15 (inactive),-0.0596,-0.254,0.204 (inactive),-0.0778,-0.411 (inactive),-0.84 (inactive),-0.482 (inactive),0.931 (inactive),0.0222 (inactive),-0.219 (inactive),-0.434 (inactive),-1.29,0.0159
O=C1O[C@@H](c2ccccc2)[C@@H](c2ccccc2)N2[C@@H](c3ccccc3OCCO)[C@]3(C(=O)Nc4ccc(C#CCCO)cc43)[C@@H](C(=O)Nc3nc4ccccc4s3)[C@H]12,1.02,0.0714,0.702,-0.264,-1.55,-2.29,0.856 (inactive),-1.13,-1.33,0.2 (inactive),-0.0116,0.282 (inactive),-0.095 (inactive),-0.176 (inactive),0.986 (inactive),2.39 (inactive),-0.233 (inactive),0.695 (inactive),-0.226,-0.145
C=CCNC(=O)[C@H]1[C@@H]2C(=O)O[C@@H](c3ccccc3)[C@@H](c3ccccc3)N2[C@@H](c2ccccc2OCCO)[C@]12C(=O)N(C(=O)OCCOC)c1ccc(C#CC3=CCCCC3)cc12,-1.51,0.963,-0.882,-3.35,-3.88,0.215,1.06 (inactive),-0.924,-1.49,-1.02 (inactive),-1.22,1.22 (inactive),-5.62 (inactive),1.09 (inactive),1.37 (inactive),2.81 (inactive),-0.29 (inactive),0.286 (inactive),-4.42,0.106
COc1cc2c(cc1OC)CN(C(=O)[C@@H]1[C@H]3C(=O)O[C@H](c4ccccc4)[C@H](c4ccccc4)N3[C@H](c3ccccc3OCCO)[C@@]13C(=O)Nc1ccc(C#CC4(O)CCCCCC4)cc13)CC2,0.74,-0.277,0.711,-0.292,-1.88,-0.612,1.3 (inactive),-0.792,-1.31,-0.373 (inactive),0.529,0.882 (inactive),-2.17 (inactive),0.44 (inactive),2.03 (inactive),3.23 (inactive),-0.236 (inactive),1.01 (inactive),0.284,-0.11
CC1CC/C=C\[C@H]2OC34C=CCN(c5ccc6ccccc6c5)C(=O)[C@H]3N(C(CO)C(C)C)C(=O)[C@@H]4C2C(=O)O1 (stereo not given in full),0.534,-0.443,0.468,0.36,0.251,0.356,-0.328 (inactive),0.145,-0.158,-0.294 (inactive),-0.452,-0.0979 (inactive),-0.241 (inactive),-2.17 (inactive),-0.332 (inactive),-0.319 (inactive),0.0932 (inactive),0.154 (inactive),-0.315,0.558
COCCCNC(=O)[C@]1(CCC(=O)OC(C)(C)C)N=C(c2ccc(OCCCO)cc2)O[C@@H]1c1ccccc1,0.369,-0.342,-0.797,0.326,-0.0674,-0.145,0.0968 (inactive),0.86,-0.705,0.119 (inactive),-0.402,0.397 (inactive),-0.121 (inactive),0.152 (inactive),0.413 (inactive),0.0279 (inactive),-0.286 (inactive),-0.0848 (inactive),-0.354,0.081
